From PubChem BioAssay
This is a sample that favours compounds with a hit; in the whole collection about 2.9% have one here.
ClpP mod: qHTS Assay for Activators of ClpP | ATP-dependent Clp protease proteolytic subunit (Bacillus subtilis (strain 168)), P80244 | AID 651965, 2013 | 340,000 tested, 1.9% active | Potency, µM (series often up to 57.5 µM), without a hit: top-dose activity change, negative = active | purified B. subtilis ClpP, FRET peptide cleavage, 20 min; active means well fitted falling curve with a large enough effect; inconclusive means small, poorly fitted or top-dose-only effect; inactive means no such curve, though single readings can be large or run the other way; further: potency means the concentration at half of the fitted maximal effect; the source files actives as falling curves though it sought activators and does not explain the sign; nearly all actives have a fitted effect of over 65% in size
Target sequence (P80244 whole entry, looked up): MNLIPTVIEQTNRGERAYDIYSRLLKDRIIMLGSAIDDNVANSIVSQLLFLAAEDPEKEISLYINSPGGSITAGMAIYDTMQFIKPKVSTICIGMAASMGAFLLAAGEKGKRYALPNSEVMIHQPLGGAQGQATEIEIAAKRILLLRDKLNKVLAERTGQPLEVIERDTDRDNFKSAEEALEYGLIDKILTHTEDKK
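Buffer: 100 mM Tris/HCl pH8, 100 mM KCl, 0.05% low protease BSA, 2.5% glycerol, 0.01% Tween-20. ClpP 10 microg/mL final; 20 min RT; delta FRET normalized to ADEP and DMSO controls.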
GLP1R inv ag: inverse agonists of human GLP-1 receptor. Potency, µM (top dose mostly 38.3 µM), for inactives: at the highest dose activity change, negative = inhibition, hits mostly inhibitors. 410,000 tested, 1.6% active. P43220. HEK293 GLP-1R CRE-luciferase, luminescence, 24 h; GLP-1R form is constitutively active; further: potency means the concentration at half of the fitted maximal effect; on the % scale 0 is the no-effect control and ±100 the full control effect; nearly all actives have a fitted effect of over 55% in size
Target sequence (P43220 whole entry, looked up): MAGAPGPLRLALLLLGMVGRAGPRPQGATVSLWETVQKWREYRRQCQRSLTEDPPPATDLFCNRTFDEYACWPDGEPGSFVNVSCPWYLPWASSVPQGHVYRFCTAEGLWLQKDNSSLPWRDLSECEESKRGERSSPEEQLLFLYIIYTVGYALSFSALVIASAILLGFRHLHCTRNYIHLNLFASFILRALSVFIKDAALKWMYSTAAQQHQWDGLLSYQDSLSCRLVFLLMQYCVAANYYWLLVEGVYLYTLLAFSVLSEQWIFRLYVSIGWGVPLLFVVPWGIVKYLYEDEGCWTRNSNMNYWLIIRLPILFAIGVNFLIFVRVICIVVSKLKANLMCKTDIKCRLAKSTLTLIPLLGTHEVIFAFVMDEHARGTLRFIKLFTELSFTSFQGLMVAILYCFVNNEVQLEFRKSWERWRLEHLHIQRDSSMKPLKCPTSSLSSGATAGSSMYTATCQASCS
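Inverse agonism was detected as reduced cAMP-driven luciferase luminescence after 24 h compound treatment. The cells were HEK293 clones expressing constitutively active human GLP-1R with the reporter. Reporter-only and GPR119 cell lines served as counterscreen controls.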
GLP-1R agonist: GLP-1 receptor (human) agonism; AID 624172; P43220; HEK293 GLP-1R CRE-luciferase, luminescence, 4-6 h; cells express a hypersensitive GLP-1R form; Potency, µM (highest dose often 45.6 µM), without a hit: at the top dose activation, usual class: activators; 380,000 tested, 0.007% active; further: potency means the concentration at half of the fitted maximal effect; % of control where 0% means no effect
p53 reactivation: mutant p53 re-activation in reporter cells; H1299 p53-A138V BP100-luciferase reporter, luminescence, 24 h; Potency, µM (series often up to 92.2 µM), inactives show top-dose activity change, positive = activation, usual class: activators; 320,000 tested, 0.063% active; AID 504706; further: potency means the concentration at half of the fitted maximal effect; % of control where 0% means no effect; nearly all actives have a fitted effect of over 45% in size
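H1299 (p53-null), stable ts p53-A138V + BP100-Luc; 1000 cells/well, Opti-MEM/10% FBS; cpd 4 pt, 1:5; 24 h, 37 deg C, 5% CO2; detection reagent 10 min RT; luminescence.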
HEK293 tox: cytotoxicity in counter-screen for GLP-1R inverse agonists; HEK293 cAMP-luciferase reporter cells, luminescence, 24 h; Potency, µM (doses to about 38.3 µM), for inactives: at the highest dose activity change, negative = inhibition, usual class: inhibitors; 410,000 tested, 0.13% active; AID 624418;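 further: loss of luciferase light is scored as toxicity; potency means the concentration at half of the fitted maximal effect; on the % scale 0 is the no-effect control and ±100 the full control effect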
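Step one: seed cells (200 cells/uL, DMEM with 10% Nu serum, 1% pen-strep). Step two: 12-hour incubation at 37 deg C. Step three: pin 23 nL compound, incubate 24 hr. Step four: add luciferase reagent, read luminescence 12 min later.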
LDHA block: blocks human lactate dehydrogenase A; P00338; activity change, % (values are at about 110 or 230 µM); 480,000 tested, 0.15% active; AID 1347041; purified LDHA, NADH/diaphorase-resazurin fluorescence; active compounds read low; in the data active means activity change below about -30%; inconclusive means mostly about -25% to -30%;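 further: plate controls were DMSO wells for no effect and wells without enzyme for full effect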
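Remaining NADH was detected by diaphorase (0.133 mg/mL) converting 37 µM resazurin to fluorescent resorufin, read at 0 and 20 minutes. The preceding 5-minute room-temperature reaction used 2 nM LDHA, 0.2 mM sodium pyruvate and 0.06 mM NADH at pH 7.4.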
Starred values were filed as active, the others as inactive; i = inactive; ? = inconclusive; / = no result given; [ ] = dose if it differs, or a comment. Unless noted, the call rests on the fitted dose curve; in most records, active means well fitted curve in the direction sought with a large enough effect; inconclusive means small, poorly fitted or top-dose-only effect, or another doubt; inactive means no such curve, though single readings can be large; an effect the other way counts as inactive or inconclusive.

SMILES	ClpP mod	GLP1R inv ag	GLP-1R agonist	p53 reactivation	HEK293 tox	LDHA block
CCOc1ccc(-n2cc(-c3ccccc3)c3c(NCCc4ccccc4)ncnc32)cc1	25.1µM*	?	/	/	5.9%	-2.6
Cc1ccc(C(C)C)c(OCC(=O)Nc2cc(C(F)(F)F)ccc2N2CCOCC2)c1	/	/	/	/	/	4.6
O=C(/C=C/c1cccs1)Nc1cccc(NC(=O)/C=C/c2cccs2)n1	-3.5%	3.98µM*	-16.8%	?	?	-9.2
Cc1cc(C(=O)OCC(=O)c2cccc3ccccc23)c2ccccc2n1	/	/	/	/	/	-35.4*
CCN(c1ccccc1)S(=O)(=O)c1ccc(N2CCN(c3ccc(O)cc3)CC2)nc1	0.9%	4.47µM*	4.2%	12.4%	-26.4%	16.2
CN(c1ccccc1C(=O)NC1CCCCC1)S(=O)(=O)c1ccccc1	3.1%	-13.9%	4.8%	-4.6%	-11.3%	1.1
COc1ccc(OCCNC(=O)c2n[nH]c(=O)c3ccccc23)cc1	/	/	/	/	/	0.7
CC(C)S(=O)(=O)c1oc(-c2cccs2)nc1S(=O)(=O)c1ccc(F)cc1	4.3%	?	/	/	10µM*	-1.8
CC(=O)c1c(C)[nH]c(C(=O)Nc2nc(C)cs2)c1C	/	2.24µM*	-1.3%	-10.6%	-2.2%	-2.5
O=C(N/N=C/c1ccc(OC(F)F)cc1OC(F)F)NC1CCCCC1	/	4.47µM*	22.9%	3.8%	-7.9%	-2.0
Cn1c(-c2ccccc2)cnc1SCC(=O)N1CCCc2ccccc21	1.5%	?	0.4%	6.0%	0.1%	1.0
COCCCNC(=O)c1c(N)n(-c2ccccc2)c2nc3ccccc3nc12	-19.8%	?	13.9%	-0.4%	381.6%	12.9
O=c1c2ccccc2nc2n1CCN2	15.8µM*	3.6%	-4.8%	11.5%	-1.9%	-2.4
CC(C)CNC(=O)c1c2c(nc3ccccc13)-c1ccccc1CC2	28.2µM*	?	3.2%	2.7%	-19.4%	-3.3
CCC(=O)Oc1ccc2c(C)cc(=O)oc2c1C	52.0%	-2.6%	1.1%	12.8%	407.4%	-0.3
O=C(CCC(=O)c1ccc(Br)cc1)Nc1cccc(C(F)(F)F)c1	-1.0%	?	0.1%	-2.2%	-10.4%	-4.1
Cc1c(N=C/C=C2\N(C)c3ccccc3C2(C)C)c(=O)n(-c2ccccc2)n1C	-2.0%	?	0.8%	?	2.24µM*	-13.9
COCCn1c(N)c(C(=O)NCC2CCCO2)c2nc3ccccc3nc21 (centres undefined)	?	-15.3%	7.1%	-14.3%	i	16.7
CCNC(=S)N/N=C/c1cccc(OCc2c(F)cccc2Cl)c1	-2.9%	10µM*	5.9%	13.2%	?	-6.3
CCN(CC)c1nc(C(N)=O)cc(-c2ccccc2)n1	-3.0%	?	18.2%	-10.2%	-0.7%	-2.5
O=C(NCc1cccc(F)c1)c1ccccc1NC(=O)c1nsc2ccccc12	28.2µM*	11.1%	/	/	-17.1%	-6.5
COc1cccc(OCc2cc(C(=O)N(Cc3ccccc3)CC3CC3)no2)c1	-0.4%	8.91µM*	8.7%	4.5%	-4.5%	0.6
Cc1cccc(NC(=O)c2ccc(OCc3c(C)noc3C)cc2)c1C	-1.9%	-15.3%	8.7%	-6.0%	-18.5%	-2.7
COc1cc(/C=C(/C#N)c2ccc(F)cc2)ccc1Oc1ccc([N+](=O)[O-])cn1	31.6µM*	-1.0%	-5.0%	-1.1%	2.6%	-0.9
COc1ccc(C(=O)N2CCCc3ccccc32)cc1	-2.9%	5.0%	18.1%	25.7%	-16.5%	-18.5
SMILES	ClpP mod	GLP1R inv ag	GLP-1R agonist	p53 reactivation	HEK293 tox	LDHA block
C/C(=N\Nc1nc2ccccc2[nH]1)c1ccccn1	/	/	/	8.91µM*	/	/
CCc1cccc(OCC(=O)Nc2c[nH]c(=O)[nH]c2=O)c1	/	38.3%	1.9%	0.5%	-0.4%	-4.7
CCOc1ccc(NC(=O)C2C3CCC4C(CCC32)C4(Cl)Cl)cc1 (centres undefined)	-1.9%	7.08µM*	-3.9%	3.6%	-23.2%	-4.2
Cc1cc(NC(=O)CCN2CCC(C)CC2)ccc1Br	-1.3%	10µM*	12.3%	-22.8%	18.6%	-10.6
CCc1ccc2c(CN3CCN(S(=O)(=O)c4cccs4)CC3)cc(=O)oc2c1	31.6µM*	-0.7%	0.2%	-8.0%	62.7%	0.0
CC(C)(C)n1nnnc1C(c1cccs1)N1CCCC2(CCCCC2)C1 (centres undefined)	0.3%	0.0%	-4.2%	-2.4%	-15.0%	2.7
CCCN(CC(=O)Nc1ccccc1C)C(=O)c1cccc(S(=O)(=O)N2CCc3ccccc3C2)c1	1.0%	?	8.6%	-16.3%	-13.0%	-0.7
Cc1ccc(C)c(OCc2cc(C(=O)N3CC[C@@H]4CCCC[C@H]4C3)no2)c1	-0.5%	11.2µM*	1.8%	21.6%	7.0%	-3.7
Cc1ccc(C(=O)NC2(C(F)(F)F)NC(=O)N(c3ccc(Cl)cc3)C2=O)cc1 (centres undefined)	-0.2%	5.62µM*	-3.9%	2.7%	-10.0%	0.1
CCN(c1ccccc1)S(=O)(=O)c1ccc(Cl)nc1	/	-0.3%	1.2%	0.6%	-3.7%	-4.4
O=C(/C=C/c1ccc2c(c1)OCO2)Nc1nc(-c2ccc(F)cc2F)cs1	/	/	/	-6.1%	/	/
CN1CCN(C(=O)c2ccc(CSc3ccc(Cl)cc3)cc2)CC1	?	5.62µM*	-2.4%	-7.0%	20.3%	-1.5
COC(=O)COc1ccc(S(=O)(=O)N2CCCCC2)cc1[N+](=O)[O-]	/	5.7%	10.7%	-8.9%	-1.1%	-6.4
CCOC(=O)N1CCC(NC(=O)Cn2cc3c(n2)CCCC3)CC1	0.0%	9.6%	4.2%	1.8%	-23.7%	0.2
O=C1NC(=O)c2cc(NC(=O)C3CCCCC3)ccc21	25.1µM*	0.0%	-1.5%	2.4%	2.2%	-0.8
COc1ccc(CNC(=O)c2ccccc2)cc1	/	/	/	/	/	1.7
Cc1ccc2c(c1)[C@H]1[C@H](CO2)[C@H](c2ccccc2)[C@]2(C)C(=O)Nc3ccc(Cl)cc3C(=O)N12	-15.7%	6.31µM*	-1.8%	0.4%	1.0%	-1.6
